Reference: paper PMC4336329 (PLoS ONE, 2015)
Hit rate of the full screen: of about 310,000 compounds, about 14,000 (4.5%) showed an effect of 50% or more. Effects have a minus sign here. Shown is part of a subset that was picked to be rich in strong results.

Target: human ether-à-go-go-related gene (hERG) potassium channel (human, UniProt Q12809)
Test: primary screen, population patch clamp on CHO cells stably expressing hERG; higher = less effect of the substance
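Further: peak tail current of the secondary pulse compared with the same well before compound.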

human ether-à-go-go-related gene (hERG) potassium channel, sequence (Q12809 whole entry, looked up): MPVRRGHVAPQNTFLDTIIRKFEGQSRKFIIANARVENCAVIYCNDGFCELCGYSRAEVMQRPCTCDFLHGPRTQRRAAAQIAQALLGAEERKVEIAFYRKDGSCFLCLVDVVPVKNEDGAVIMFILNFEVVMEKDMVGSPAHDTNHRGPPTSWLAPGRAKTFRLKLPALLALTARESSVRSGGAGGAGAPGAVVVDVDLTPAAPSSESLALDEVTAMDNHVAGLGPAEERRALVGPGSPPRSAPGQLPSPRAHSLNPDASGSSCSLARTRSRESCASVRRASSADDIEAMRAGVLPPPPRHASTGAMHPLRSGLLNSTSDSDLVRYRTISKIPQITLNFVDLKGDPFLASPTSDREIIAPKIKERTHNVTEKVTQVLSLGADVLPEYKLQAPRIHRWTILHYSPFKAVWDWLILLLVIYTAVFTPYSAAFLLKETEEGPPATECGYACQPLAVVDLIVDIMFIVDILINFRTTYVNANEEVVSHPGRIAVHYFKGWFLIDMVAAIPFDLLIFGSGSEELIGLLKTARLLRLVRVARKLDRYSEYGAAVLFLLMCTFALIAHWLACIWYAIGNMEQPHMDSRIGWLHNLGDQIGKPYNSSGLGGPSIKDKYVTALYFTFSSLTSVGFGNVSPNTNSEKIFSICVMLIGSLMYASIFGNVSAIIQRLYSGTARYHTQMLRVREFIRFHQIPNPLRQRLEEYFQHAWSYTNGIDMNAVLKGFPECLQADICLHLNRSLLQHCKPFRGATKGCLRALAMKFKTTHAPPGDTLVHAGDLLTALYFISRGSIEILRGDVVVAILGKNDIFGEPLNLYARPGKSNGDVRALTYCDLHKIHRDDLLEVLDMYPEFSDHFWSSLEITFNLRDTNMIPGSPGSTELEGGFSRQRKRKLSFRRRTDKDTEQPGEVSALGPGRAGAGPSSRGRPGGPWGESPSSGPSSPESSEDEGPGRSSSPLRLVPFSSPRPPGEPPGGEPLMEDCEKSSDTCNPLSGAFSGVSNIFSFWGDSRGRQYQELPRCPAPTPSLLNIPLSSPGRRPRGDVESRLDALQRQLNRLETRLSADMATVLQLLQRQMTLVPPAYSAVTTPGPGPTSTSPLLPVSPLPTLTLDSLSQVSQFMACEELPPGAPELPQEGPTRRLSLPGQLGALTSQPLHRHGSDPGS

| Compound | hERG current change (%, negative = inhibition) at 10uM [%] |
| --- | --- |
| CC(C)C(=O)OCC(=O)Nc1ccc(N=Nc2ccccc2)cc1 | 4.2 |
| CCOc1ccc(NC(=S)N(CCCN2CCCC2)Cc2cccn2Cc2ccc(Cl)cc2)cc1 | -58.4 |
| CSc1ncc(CN2CCN(C(C)C)C(CCO)C2)cn1 (stereo not shown) | -2.82 |
| Cc1cccc(CN2CCN(CC(=O)NCc3ccc(F)cc3)C2=O)c1 | -13.6 |
| Cc1cccc(N2CCN(S(=O)(=O)c3c(C(=O)N4CCCCC4)c(C)n(C)c3C)CC2)c1C | -9.26 |
| O=[N+]([O-])C(C1CCS(=O)(=O)C1)C1CCS(=O)(=O)C1 (stereo not shown) | 11.9 |
| CCN(CC(=O)NCc1ccc(F)cc1)C(=O)c1cccnc1SC | -62.9 |
| OCC1(Cc2ccccc2C(F)(F)F)CCN(Cc2ccc3c(c2)CCO3)CC1 | -28.7 |
| C=CCN(c1ccccc1)S(=O)(=O)c1ccc2c(c1)NC(=O)C(C)C(=O)N2 (stereo not shown) | -4.47 |
| COC(=O)c1cc(C#N)c(OC(C)C)nc1C | -6.52 |
| CCOC(=O)C(Cc1ccc(OC)c([N+](=O)[O-])c1)NC(=O)CCC(=O)Nc1ccc(OC)cc1 (stereo not shown) | 1.35 |
| Cc1nn(Cc2ccc(Cl)cc2)c(C)c1NC(=O)Cn1nc([N+](=O)[O-])c(Cl)c1C | 2.42 |
| Cc1ccc(-c2nnc(N(C)C(=O)C3CCCO3)s2)cn1 (stereo not shown) | 6.74 |
| CCCCNC(=O)C1CCN(Cc2ccc(OCc3ccccc3)c(OC)c2)CC1.O=C(O)C(=O)O | -67.2 |
| COc1ccc(/C=N/NC(=O)c2nnn(-c3nonc3N)c2-c2cccs2)c(OC)c1 | 13.1 |
| Clc1cc(Cl)cc(Nc2ncn[nH]2)c1 | -8.8 |
| O=C1C=C(NCc2ccc3c(c2)OCO3)CC(c2ccccc2)C1 (stereo not shown) | -76.9 |
| CCCCNC(=O)CN1C(=O)COc2ccc(S(=O)(=O)N3CCCCCC3)cc21 | -1.25 |
| Cn1c(=O)n(CCOc2ccc(Cl)cc2Cl)c2ccccc21 | -2.26 |
| CCN(CC)C(=O)c1ccc(S(=O)(=O)NCc2cccnc2)cc1 | 13.9 |
| CCN1CCN(C(=O)N2CCOCC2)CC1 | 15.5 |
| CCc1ccc(OCC(=O)NC(=S)Nc2ccc(C)cc2C)c(Br)c1 | 7.39 |

| Compound | hERG current change (%, negative = inhibition) at 10uM [%] |
| --- | --- |
| O=C(CN(c1cccc([N+](=O)[O-])c1)S(=O)(=O)c1ccccc1)N1CCCCC1 | -24.8 |
| COc1ccc2[nH]c(=O)c(CN(CCO)S(=O)(=O)c3c(C)ccc4nsnc34)cc2c1 | -3.86 |
| Cc1cc2c(cc1S(=O)(=O)CCC(=O)NC1CCCCC1C)OCC(=O)N2 (stereo not shown) | -53 |
| CC(C)Cc1ccc(CN2CCCC(NC(=O)c3ccnn3C)C2)cc1 (stereo not shown) | -68.7 |
| CCC(C)NC(=O)CSC1=Nc2ccccc2C2=NC(CC(=O)NCc3ccccc3)C(=O)N12 (stereo not shown) | -0.668 |
| Brc1ccc2c(c1)OCCOCCOCCOCCOCCO2 | -76.4 |
| CC(=O)OCCNc1cc(Sc2nc3ccccc3[nH]2)c2nonc2c1[N+](=O)[O-] | -12.1 |
| Cc1cccc(C)c1NC(=O)CN(C)CC(=O)Nc1ccccc1Oc1ccccc1 | 11.3 |
| CCn1c(P(C)(=O)[O-])nc2ccccc21.[Na+] | 8.91 |
| CC1=CC(C)[C@@H]2COC(c3ccc(O)cc3)[C@H]1C2C (stereo partly shown) | 4.96 |
| CC(=O)c1c(C)[nH]c(C(=O)Nc2ccc(Cl)cc2)c1C | -9.14 |
| COc1cc2c(cc1O)CC1c3c(cc(O)c(OC)c3-2)CCN1C (stereo not shown) | -59.2 |
| Cc1cccc(C(=O)NNS(=O)(=O)c2ccc(F)cc2)c1 | 8.24 |
| CC(=O)c1cccc(NC(=O)CCCN(C)S(=O)(=O)c2ccc(F)cc2)c1 | -2.1 |
| CCOC(=O)CSC1=N/C(=C\c2cc(OC)c(OC)c(OC)c2)C(=O)N1C | -7.36 |
| COc1cc(OC)cc(-c2c(C#Cc3ccsc3)c3cc(-c4ccc5c(c4)OCCO5)ccc3n2C)c1 | 7.37 |
| Cc1ccc(C(C)C)c(OCc2nnc(SCC(=O)Nc3ncc(C)s3)n2C)c1 | -4.11 |
| COCCNC(=S)N(CCc1c(C)[nH]c2ccc(F)cc12)Cc1cccnc1 | -21.5 |
| CCOC(=O)N1CCC(Nc2c(OCC)c(=O)c2=O)CC1 | 3.96 |
| O=C(c1cnccn1)N1CCc2c([nH]c3ccccc23)C1c1cccc(Cl)c1 (stereo not shown) | -33.6 |
| COc1ccc(CC(=O)N/N=C/c2ccc(-c3cccc(C(=O)O)c3)o2)cc1OC | 3.33 |
| CCCCN(C(=O)c1cccc(S(=O)(=O)N2CCCCC2)c1)C1CCS(=O)(=O)C1 (stereo not shown) | -52.1 |

| Compound | hERG current change (%, negative = inhibition) at 10uM [%] |
| --- | --- |
| O=C(CCCN1C(=O)c2cccc3cccc(c23)C1=O)N1CCN(c2ccc(F)cc2)CC1 | -1.91 |
| Cc1cc2oc(C(=O)Nc3c(C)n(C)n(-c4ccccc4)c3=O)c(C)c2cc1Cl | -72.2 |
| CCc1cccc(C)c1NC(=O)C1CCN(C(=O)c2ccc([N+](=O)[O-])cc2)CC1 | -48.2 |
| CC(C)C(=O)Nc1ccc(NC(=O)CCc2ccccc2)cn1 | 18.4 |
| Cc1cc(OCc2nn[nH]n2)c2c3c(c(=O)oc2c1)CCC3 | 3.12 |
| COc1ccc(CCN(C)Cc2ccc(C(=O)Nc3ccccc3)cc2)cc1OC | -67.3 |
| CCOc1ccc(N2CCc3c(C)nc(SC)nc32)cc1 | -2.26 |
| CCCCCCN=C(CC)c1c(O)n(CCCC)c(=O)[nH]c1=O | -55.4 |
| CC(C)c1ccc(C2NC(=O)NC3=C2CCc2ccccc23)cc1 (stereo not shown) | -33.5 |
| O=C(CSc1nc(=O)n(CCCN2CCOCC2)c2c1CCC2)Nc1cccc(F)c1 | -37.4 |
| CCn1c(SCc2ccc(OC)cc2)nnc1-c1ccncc1 | -18.9 |
| O=C(c1ccco1)N1CCN(c2ncnc3sc4c(c23)CCC4)CC1 | -56.6 |
| COc1ccc(OCC(=O)Nc2ccc3c(c2)nc(CCN2CCOCC2)n3C)cc1 | -41 |
| Cl.Oc1ccc(C2=CSC3=NCCN23)cc1O | -1.2 |
| Brc1cccc(CNCCc2ccc3c(c2)OCO3)c1.O=C(O)C(=O)O | -24.9 |
| Cc1cc2nc3n(c2cc1C)CC1CC(C(=O)NCc2cccc(Br)c2)N(C)C31 (stereo not shown) | -72.5 |
| NC(=O)NN=C1C2CCCC1C(c1ccccc1)NC2c1ccccc1 (stereo not shown) | -7.17 |
| CC(C)N1CCN(Cc2cccn2-c2nccs2)CC1CCO (stereo not shown) | 10.2 |
| O=C(NCCCN1CCOCC1)c1ccc(Br)cc1 | -13.7 |
| O=C(NCCn1cccn1)c1ccc(OC2CCN(CCc3ccccc3)CC2)cc1 | -41.3 |
| COc1ccc(/C=C2\CCn3c2nc2cc(C(=O)O)ccc2c3=O)cc1 | 9.07 |
| CN1CCN(C(=O)C2=C[C@H](C3CCCCC3)C[C@H](OCc3ccc(CO)cc3)O2)CC1 | -61.7 |

| Compound | hERG current change (%, negative = inhibition) at 10uM [%] |
| --- | --- |
| CC(C)(C)c1ccccc1NC(=O)c1ccc2c(c1)SC1=NS(=O)(=O)CCN12 | 6.51 |
| Nc1nonc1-n1nnc(C(=O)N/N=C/c2cccc(Cl)c2)c1CN1CCCCCC1 | 18.4 |
| O=C(N/N=C(\c1ccccc1)c1ccccn1)c1cccc([N+](=O)[O-])c1 | -65.6 |
| CCN(CC)CCCNC(=O)CN1N=C(c2ccc(OC)cc2)CCC1=O | 14.5 |
| CCOc1ccc(/C(O)=C2/C(=O)C(=O)N(CC3CCCO3)C2c2ccco2)cc1 (stereo not shown) | 14.2 |
| NC(=O)c1cc(S(=O)(=O)Nc2ccccc2)cs1 | 1.39 |
| COCCNC(=O)C1CCN(Cc2cccc(OCc3ccccc3)c2)CC1 | -12.2 |
| O=C1CC(c2ccccc2)CC(O)=C1C=NCCc1ccccc1 (stereo not shown) | 6.57 |
| CCOC(=O)c1ccc(Nc2nc(C)cc(C)n2)cc1 | 16.7 |
| CSc1nc2sccc2c(=O)[nH]1 | 32.8 |
| Fc1cccc(C2CC(c3cccc(Br)c3)Nc3nnnn32)c1 (stereo not shown) | -3.02 |
| CCOC(=O)c1sc2ncnc(OC)c2c1C | 13.3 |
| Cc1c(C(=O)Nc2c(F)cccc2F)sc2ncnc(N3CCN(c4ccccc4)CC3)c12 | -12.2 |
| CN(C(=O)COC(=O)CSc1cc(Cl)ccc1Cl)c1c(N)n(Cc2ccccc2)c(=O)[nH]c1=O | -0.021 |
| Cc1ccc(CNC(=O)CN2C(=O)COc3ccc(C)cc32)cc1 | -5.06 |
| CCCc1nnc(SCC(=O)O)n1/N=C/c1ccc2c(c1)OCO2 | -7.5 |
| Cl.Oc1ccc(CCNc2c3ccccc3nc3ccccc23)cc1O | -68.2 |
| O=C1NCN(c2ccccc2)C12CCN(CCCC(c1ccc(F)cc1)c1ccc(F)cc1)CC2 | -75.8 |
| CN(C)CCCN(C(=O)c1ccc(S(=O)(=O)N2CCCc3ccccc32)cc1)c1nc2ccc(F)cc2s1.Cl | -17.1 |
